According to PubChem BioAssay (NCATS):
Results filed as inconclusive are left out. The source made the active and inactive calls. Calls come from the whole dose curve; as a rule, active = well fitted curve in the direction sought with a large enough effect; inconclusive = small, poorly fitted or top-dose-only effect, or another doubt; inactive = no such curve, though single readings can be large; an effect the other way counts as inactive or inconclusive.

Columns and labels:
[1] = qHTS of pediatric cancer cell lines to identify multiple opportunities for drug repurposing: Primary screen for SJ-GBM2 cells (AID 1347091)
Outline: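 Cell viability, CellTiter-Glo luminescence; 500-1,000 cells/well, 8- or 11-point titration, 48 h compound exposure at 37 degrees C, 5% CO2. Controls: DMSO neutral, bortezomib 2.3 µM final as positive.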

[2] = qHTS of pediatric cancer cell lines to identify multiple opportunities for drug repurposing: Primary screen for A673 cells (AID 1347092); note: nearly all actives have a fitted effect of over 45% in size
Outline: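 48 h compound exposure, A673, 500-1,000 cells/well, 37 degrees C/5% CO2. MIPE: 11-point, 0.78 nM-46 µM; NPC: 8-point, 0.59 nM-46 µM (final). Readout CellTiter-Glo luminescence after 15 min RT.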

[3] = qHTS of pediatric cancer cell lines to identify multiple opportunities for drug repurposing: Primary screen for SK-N-MC cells (AID 1347093)
Outline: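 Metabolically active cells were quantified by ATP-dependent luminescence (CellTiter-Glo, 15 min at room temperature) following 48 h treatment. Cells had been plated at 500-1,000 per well and settled for 5 h beforehand.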

[4] = qHTS of pediatric cancer cell lines to identify multiple opportunities for drug repurposing: Primary screen for BT-37 cells (AID 1347094)
Outline: (§1)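 Following a 5-hour attachment period, cells at 500-1,000/well received compounds and were cultured for 48 hours. CellTiter-Glo was added and luminescence read to estimate viable, metabolically active cells.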

[5] = qHTS of pediatric cancer cell lines to identify multiple opportunities for drug repurposing: Primary screen for NB-EBc1 cells (AID 1347095)
Outline: as §1

[6] = qHTS of pediatric cancer cell lines to identify multiple opportunities for drug repurposing: Primary screen for Saos-2 cells (AID 1347097); note: nearly all actives have a fitted effect of over 40% in size
Outline: as §1

[7] = qHTS of pediatric cancer cell lines to identify multiple opportunities for drug repurposing: Primary screen for SK-N-SH cells (AID 1347098); note: nearly all actives have a fitted effect of over 65% in size
Outline: (§2)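 Cells (500-1,000/well) rested 5 h, then received compounds for 48 h; metabolically active cells were measured by CellTiter-Glo luminescence. Final concentrations spanned up to 46 µM (MIPE, 11-point) or 0.59 nM-46 µM (NPC, 8-point) in primary screens, 11-point in follow-ups.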

[8] = qHTS of pediatric cancer cell lines to identify multiple opportunities for drug repurposing: Primary screen for NB1643 cells (AID 1347099); note: nearly all actives have a fitted effect of over 50% in size
Outline: as §1

[9] = qHTS of pediatric cancer cell lines to identify multiple opportunities for drug repurposing: Primary screen for BT-12 cells (AID 1347101); note: nearly all actives have a fitted effect of over 25% in size
Outline: as §2

[10] = qHTS of pediatric cancer cell lines to identify multiple opportunities for drug repurposing: Primary screen for OHS-50 cells (AID 1347103); note: nearly all actives have a fitted effect of over 40% in size
Outline: as §2

[11] = qHTS of pediatric cancer cell lines to identify multiple opportunities for drug repurposing: Primary screen for Rh30 cells (AID 1347107); note: nearly all actives have a fitted effect of over 75% in size
Outline: as §2

[12] = qHTS of pediatric cancer cell lines to identify multiple opportunities for drug repurposing: Confirmatory screen for NB1643 cells (AID 1347109); note: nearly all actives have a fitted effect of over 45% in size
Outline: as §2

[13] = qHTS of pediatric cancer cell lines to identify multiple opportunities for drug repurposing: Confirmatory screen for A673 cells (AID 1347110);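 note: cells exposed to compound for 48 h before the viability read; nearly all actives have a fitted effect of over 65% in size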
Outline: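 Concentration-response curves came straight from titrations: 11 points (0.78 nM to 46 µM) for MIPE and several concentrations (0.59 nM to 46 µM) for NPC in primary, 11 points in follow-up. Readout: ATP luminescence at 48 h.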

[14] = qHTS of pediatric cancer cell lines to identify multiple opportunities for drug repurposing: Primary screen for LAN-5 cells (AID 1347100)
Outline: as §2

[15] = qHTS of pediatric cancer cell lines to identify multiple opportunities for drug repurposing: Primary screen for Rh18 cells (AID 1347102); note: nearly all actives have a fitted effect of over 65% in size
Outline: as §2

[16] = qHTS of pediatric cancer cell lines to identify multiple opportunities for drug repurposing: Primary screen for RD cells (AID 1347104); note: nearly all actives have a fitted effect of over 55% in size
Outline: as §1

[17] = qHTS of pediatric cancer cell lines to identify multiple opportunities for drug repurposing: Primary screen for MG 63 (6-TG R) cells (AID 1347105); note: nearly all actives have a fitted effect of over 50% in size
Outline: as §1

[18] = qHTS of pediatric cancer cell lines to identify multiple opportunities for drug repurposing: Primary screen for control Hh wild type fibroblast cells (AID 1347106); note: nearly all actives have a fitted effect of over 55% in size
Outline: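 Viability after 48 h compound treatment at 37C, 500-1,000 cells/well, read as ATP luminescence with CellTiter-Glo. Primary screens used 11-point (MIPE, 0.78 nM-46 µM) or 8-point (NPC, 0.59 nM-46 µM) final concentrations; follow-up screens used 11-point dilutions.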

[19] = qHTS of pediatric cancer cell lines to identify multiple opportunities for drug repurposing: Primary screen for Rh41 cells (AID 1347108); note: nearly all actives have a fitted effect of over 70% in size
Outline: as §1
Potency is the fitted concentration of half-maximal effect.

Structure (SMILES) | Potency [1] | Potency [2] | Potency [3] | Potency [4] | Potency [5] | Potency [6] | Potency [7] | Potency [8] | Potency [9] | Potency [10] | Potency [11] | Potency [12] | Potency [13] | Potency [14] | Potency [15] | Potency [16] | Potency [17] | Potency [18] | Potency [19]
COc1cccc2c1C(=O)c1c(O)c3c(c(O)c1C2=O)C[C@@](O)(C(=O)CO)C[C@H]3O[C@H]1C[C@H](N)[C@H](O)[C@H](C)O1 | 0.0526 µM (active) | 0.235 µM (active) | 0.105 µM (active) | 0.122 µM (active) | 0.0469 µM (active) | 1.32 µM (active) | 0.242 µM (active) | 0.526 µM (active) | 0.485 µM (active) | 0.611 µM (active) | inactive | 0.522 µM (active) | 0.928 µM (active) |  |  |  |  |  | 
Nc1cccc2c1C(=O)N(C1CCC(=O)NC1=O)C2=O (stereo not given) | inactive | inactive | inactive | inactive | inactive |  | inactive | inactive |  | inactive | inactive |  |  | inactive | inactive | inactive | inactive | inactive | 
C=CC(=O)N1CCc2ccc(-n3c(=O)ccc4cnc5ccc(-c6cnn(C)c6)cc5c43)cc21 | 5.9 µM (active) | 5.9 µM (active) | 1.48 µM (active) | 6.11 µM (active) | 3.72 µM (active) | 2.96 µM (active) | 8.57 µM (active) | 2.35 µM (active) |  | 8.63 µM (active) |  |  | 14.7 µM (active) | 2.35 µM (active) | 8.33 µM (active) | 4.69 µM (active) | 2.96 µM (active) |  | 3.72 µM (active)
C=CC(=O)Nc1cccc(Nc2nc(NC3CCC(N(C)C)CC3)nc3c2ncn3C(C)C)c1 (stereo not given) | 0.235 µM (active) | 0.0118 µM (active) | 0.0042 µM (active) | 0.0968 µM (active) | 0.166 µM (active) | 0.833 µM (active) | 0.136 µM (active) | 0.0332 µM (active) | 0.0385 µM (active) | 0.0385 µM (active) | inactive |  | 0.737 µM (active) | 0.0148 µM (active) | 0.418 µM (active) | 0.0833 µM (active) |  | 2.35 µM (active) | 0.0209 µM (active)
NC(=O)N1CCC(CC(=O)N2CCC([C@H]3c4ncc(Br)cc4CCc4cc(Cl)cc(Br)c43)CC2)CC1 | 16.6 µM (active) | 14.8 µM (active) | 14.8 µM (active) | 19.3 µM (active) | 13.2 µM (active) | 18.7 µM (active) |  | 14.8 µM (active) | 21.7 µM (active) | 8.63 µM (active) |  |  |  | 7.43 µM (active) |  | 20.9 µM (active) | 18.7 µM (active) | inactive | 5.9 µM (active)
CC(=O)[C@]1(O)Cc2c(O)c3c(c(O)c2[C@@H](O[C@H]2C[C@H](N)[C@@H](O)[C@H](C)O2)C1)C(=O)c1ccccc1C3=O | 0.0833 µM (active) | 0.148 µM (active) | 0.118 µM (active) | 0.193 µM (active) | 0.0372 µM (active) |  | 0.192 µM (active) | 0.743 µM (active) | 0.685 µM (active) | 0.485 µM (active) | 4.69 µM (active) |  | 0.0827 µM (active) | 0.0935 µM (active) |  | 1.05 µM (active) |  | 3.72 µM (active) | 
CCc1cnn2c(NCc3ccc[n+]([O-])c3)cc(N3CCCC[C@@H]3CCO)nc12 | 0.0235 µM (active) | 0.0148 µM (active) | 0.0296 µM (active) | 0.0385 µM (active) | 0.0187 µM (active) | 0.0235 µM (active) | 0.0383 µM (active) |  | 0.0432 µM (active) | 0.0343 µM (active) | inactive |  |  |  |  |  |  |  | 0.0743 µM (active)
O=C1NCCc2[nH]c(-c3ccncc3)cc21 | 2.35 µM (active) | 1.18 µM (active) | 4.18 µM (active) | 3.06 µM (active) | 2.09 µM (active) | 4.18 µM (active) |  |  | 2.43 µM (active) | 2.43 µM (active) | inactive |  | 2.08 µM (active) |  |  | 6.62 µM (active) |  | inactive | 2.35 µM (active)
COc1ccc(C[C@@H](C)[C@@H](C)Cc2ccc(OC)c(OC)c2)cc1OC | 0.418 µM (active) | 0.935 µM (active) | 0.833 µM (active) | 0.968 µM (active) | 0.118 µM (active) | 1.05 µM (active) | inactive |  | 0.863 µM (active) | 0.685 µM (active) | inactive |  |  | 0.187 µM (active) | inactive |  |  |  | 
CC(=O)OCC(=O)[C@@]12N=C(C)O[C@H]1C[C@H]1[C@@H]3CCC4=CC(=O)C=C[C@]4(C)[C@@H]3[C@@H](O)C[C@@]12C | inactive | inactive | inactive | inactive | inactive | inactive | inactive | inactive | inactive | inactive | inactive |  |  | inactive |  | inactive | inactive | inactive | 
C[C@@H](Oc1ccc2[nH]nc(C=Cc3cnn(CCO)c3)c2c1)c1c(Cl)cncc1Cl | 0.418 µM (active) | 18.7 µM (active) | 7.43 µM (active) | 24.3 µM (active) | 0.0935 µM (active) |  | 0.681 µM (active) |  |  | 7.69 µM (active) |  | 0.657 µM (active) | 1.31 µM (active) | 4.18 µM (active) |  | 18.7 µM (active) | 18.7 µM (active) |  | 14.8 µM (active)
CCCNC(=O)[C@H]1O[C@H]1C(=O)N[C@H](C(=O)N1CCC[C@@H]1C(=O)OC)C(C)CC (stereo not given in full) | 23.5 µM (active) | 2.35 µM (active) | 2.64 µM (active) | 17.2 µM (active) | 16.6 µM (active) | 2.96 µM (active) |  | 9.35 µM (active) |  | 17.2 µM (active) | 18.7 µM (active) |  |  | 10.5 µM (active) | 14.8 µM (active) | 10.5 µM (active) |  |  | 7.43 µM (active)
COc1cc(C(C)C)c(Oc2cnc(NC(CO)CO)nc2N)cc1I | inactive | 0.372 µM (active) | 1.05 µM (active) | inactive | 26.4 µM (active) |  | 1.08 µM (active) | 2.96 µM (active) |  |  | inactive |  |  | inactive |  |  |  | inactive | 
COc1ccc(C=Cc2cc(OC)c(OC)c(OC)c2)cc1NC(=O)[C@H](N)CO | 0.001 µM (active) | 0.0093 µM (active) | 0.0118 µM (active) | 0.0172 µM (active) | 0.001 µM (active) |  | inactive |  | 0.0086 µM (active) | 0.0137 µM (active) | inactive |  | 0.104 µM (active) | 0.0132 µM (active) |  | 0.0066 µM (active) |  |  | 
Cn1cc(-c2cnn3c(N)c(Br)c([C@H]4CCCNC4)nc23)cn1 | 0.235 µM (active) | 0.059 µM (active) | 0.0935 µM (active) | 0.685 µM (active) | 0.264 µM (active) | 1.48 µM (active) | 17.1 µM (active) | 1.32 µM (active) |  | 0.385 µM (active) | inactive |  | 14.7 µM (active) | 0.743 µM (active) |  | 1.05 µM (active) |  |  | 2.35 µM (active)
Oc1cc(-c2nc(-c3ccccc3)[nH]c2-c2ccncc2)ccc1Cl | 4.69 µM (active) | 1.48 µM (active) | 0.662 µM (active) | 3.85 µM (active) | 3.72 µM (active) | 11.8 µM (active) | 19.2 µM (active) | 18.7 µM (active) | 6.11 µM (active) | 24.3 µM (active) |  |  |  |  | 13.2 µM (active) | 2.09 µM (active) | 11.8 µM (active) | inactive | 
C=C1C[C@@]2(O)O[C@@]3(C[C@H]2C(C)C)[C@H](C)CC[C@H]13 | inactive | inactive | inactive | inactive | inactive |  | inactive | inactive | inactive | inactive | inactive |  |  | inactive | inactive | inactive | inactive | inactive | inactive
